# FadD28 FP inh: M. tuberculosis FadD28 bisubstrate binding inhibition; FadD28 bisubstrate probe binding, fluorescence polarization; inhibition, % at 12.5 µM; 360,000 compounds, 0.22% hits; in the data active means inhibition above about 8.5%, passing the limit was not always enough; inconclusive means no clear call, values can overlap the other calls
# Y pestis TopoI: Y. pestis Topo-I inhibition via cleavage products; Y. pestis Topo-I cleavage product accumulation, plate reader; activity, % at 10 µM; 360,000 compounds, 0.064% hits; AID 504884; in the data active means activity above about 50%, passing the limit was not always enough; inconclusive means no clear call, values can overlap the other calls
# PrP UTR inh: suppresses PrP 5' UTR mRNA reporter expression. AID 488862. inhibition, % (concentration not given with the values). 340,000 compounds, 0.35% hits. cell-based PrP 5' UTR mRNA reporter, plate reader; in the data active means inhibition above about 52%; further: 0 = median of the neutral control wells
# BioA inh: inhibitors of Mycobacterium tuberculosis BioA enzyme; purified M. tuberculosis BioA enzyme, plate reader; inhibition, % at 9.99 µM; 360,000 compounds, 0.096% hits; AID 602481; in the data active means inhibition above about 40%; inconclusive means no clear call, values can overlap the other calls
# PfHsp40 rescue: restores yeast growth despite PfHsp40 toxicity; S. cerevisiae expressing PfHsp40, growth rescue, ATP luminescence; growth rescue, % at 12.5 µM; 340,000 compounds, 0.68% hits; in the data active means growth rescue above about 28%, passing the limit was not always enough; inconclusive means no clear call, values can overlap the other calls;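 further: yeast W303a lacking pdr1 and pdr3 grown in galactose medium; growth measured after three days at 30 °C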
# TcdB GH inh: TcdB glycohydrolase inhibition | TcdB glycohydrolase enzymatic assay, plate reader | 350,000 compounds, 0.24% hits | P18177 | AID 652162 | inhibition, % at 9.99 µM; in the data active means inhibition above about 10%
# Target sequence (P18177 whole entry, looked up): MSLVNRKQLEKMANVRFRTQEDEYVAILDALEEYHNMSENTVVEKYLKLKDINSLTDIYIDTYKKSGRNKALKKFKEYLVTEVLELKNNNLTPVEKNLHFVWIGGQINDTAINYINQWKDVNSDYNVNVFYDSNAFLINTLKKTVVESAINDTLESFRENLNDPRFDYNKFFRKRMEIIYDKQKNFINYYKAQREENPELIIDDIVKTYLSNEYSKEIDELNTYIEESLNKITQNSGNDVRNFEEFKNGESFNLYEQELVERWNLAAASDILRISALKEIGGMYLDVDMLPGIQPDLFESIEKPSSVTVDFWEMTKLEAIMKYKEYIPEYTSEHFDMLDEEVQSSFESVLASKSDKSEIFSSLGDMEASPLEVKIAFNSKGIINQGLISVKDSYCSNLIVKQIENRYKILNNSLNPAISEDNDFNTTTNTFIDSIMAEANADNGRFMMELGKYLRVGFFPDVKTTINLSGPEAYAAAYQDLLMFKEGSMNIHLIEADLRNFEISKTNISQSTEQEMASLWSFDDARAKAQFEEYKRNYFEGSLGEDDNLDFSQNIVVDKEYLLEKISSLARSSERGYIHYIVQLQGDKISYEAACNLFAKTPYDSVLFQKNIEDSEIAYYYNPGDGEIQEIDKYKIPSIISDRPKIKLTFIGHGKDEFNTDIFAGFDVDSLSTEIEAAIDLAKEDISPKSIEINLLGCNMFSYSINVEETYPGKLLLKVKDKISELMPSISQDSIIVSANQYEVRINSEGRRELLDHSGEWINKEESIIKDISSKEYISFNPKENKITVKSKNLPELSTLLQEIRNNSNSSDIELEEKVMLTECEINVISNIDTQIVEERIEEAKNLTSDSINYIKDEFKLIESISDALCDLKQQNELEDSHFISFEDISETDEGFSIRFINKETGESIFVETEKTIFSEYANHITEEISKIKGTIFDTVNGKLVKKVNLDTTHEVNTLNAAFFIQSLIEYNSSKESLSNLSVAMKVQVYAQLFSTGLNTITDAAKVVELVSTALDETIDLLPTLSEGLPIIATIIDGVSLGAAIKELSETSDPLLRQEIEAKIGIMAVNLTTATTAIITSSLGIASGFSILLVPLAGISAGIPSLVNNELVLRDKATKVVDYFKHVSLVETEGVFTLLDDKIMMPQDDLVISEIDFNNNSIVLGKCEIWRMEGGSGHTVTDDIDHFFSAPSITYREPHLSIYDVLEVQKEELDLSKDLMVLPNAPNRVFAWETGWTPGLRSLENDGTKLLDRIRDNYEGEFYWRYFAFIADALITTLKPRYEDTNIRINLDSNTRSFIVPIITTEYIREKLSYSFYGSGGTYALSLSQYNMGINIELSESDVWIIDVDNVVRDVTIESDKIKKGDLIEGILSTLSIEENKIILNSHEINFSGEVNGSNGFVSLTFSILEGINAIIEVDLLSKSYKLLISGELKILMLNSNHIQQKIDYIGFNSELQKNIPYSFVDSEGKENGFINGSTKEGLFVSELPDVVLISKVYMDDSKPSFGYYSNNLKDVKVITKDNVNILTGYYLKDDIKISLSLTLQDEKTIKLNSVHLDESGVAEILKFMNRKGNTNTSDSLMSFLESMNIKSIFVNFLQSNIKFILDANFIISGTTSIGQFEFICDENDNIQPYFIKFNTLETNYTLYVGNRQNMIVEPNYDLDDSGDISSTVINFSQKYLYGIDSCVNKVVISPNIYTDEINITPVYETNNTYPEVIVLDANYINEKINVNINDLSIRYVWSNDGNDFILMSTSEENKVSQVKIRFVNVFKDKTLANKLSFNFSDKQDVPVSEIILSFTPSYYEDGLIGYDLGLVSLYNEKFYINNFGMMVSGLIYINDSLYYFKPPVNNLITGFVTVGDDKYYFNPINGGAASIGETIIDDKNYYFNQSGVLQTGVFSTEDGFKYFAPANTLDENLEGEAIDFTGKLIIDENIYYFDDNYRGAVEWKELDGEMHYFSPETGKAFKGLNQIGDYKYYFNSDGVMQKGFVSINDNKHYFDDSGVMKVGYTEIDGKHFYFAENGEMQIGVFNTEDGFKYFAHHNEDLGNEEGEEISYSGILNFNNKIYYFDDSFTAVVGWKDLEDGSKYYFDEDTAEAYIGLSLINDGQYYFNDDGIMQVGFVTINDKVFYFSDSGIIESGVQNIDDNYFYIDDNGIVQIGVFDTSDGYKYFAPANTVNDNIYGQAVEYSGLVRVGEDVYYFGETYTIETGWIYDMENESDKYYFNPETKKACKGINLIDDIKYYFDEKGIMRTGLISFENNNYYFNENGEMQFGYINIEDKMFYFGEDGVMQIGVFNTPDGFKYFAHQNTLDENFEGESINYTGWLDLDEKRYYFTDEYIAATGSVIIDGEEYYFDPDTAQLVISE
# Starred values were filed as active, the others as inactive; u = inconclusive; x = not tested or not shown; ! = a repeat was not active. Sampled rows, rich in hits. Any-hit rate of the full collection: about 1.2%.
SMILES,FadD28 FP inh,Y pestis TopoI,PrP UTR inh,BioA inh,PfHsp40 rescue,TcdB GH inh
Cc1cnc(C(=O)OCC(=O)Nc2c(Cl)cc(Cl)cc2Cl)cn1,-2,0,-28,-2,63*,0
COC(=O)/C=C/C(=O)Nc1ccc(O)c(Cl)c1,1,-13,-17,x,0,31*
COc1ccc(S(=O)(=O)N(C)C[C@H]2OCCCC[C@H](C)Oc3ccc(NC(=O)C4CCCCC4)cc3C(=O)N([C@@H](C)CO)C[C@H]2C)cc1,x,x,x,-2,x,0
Cn1c(=O)[nH]c(=O)c2c1nc(N1CCCCCC1)n2Cc1cccc2ccccc12,-1,63*,-5,x,-1,x
COc1ccc2c3c([nH]c2c1)[C@@H](CO)N(C(=O)CN(C)C)CC31CCN(Cc2ccccc2Cl)CC1,x,x,x,x,x,-2
CN(C(=O)COC(=O)C1=COCCO1)C1(C#N)CCCCC1,-1,-1,-5,-4,0,0
O=C(Nc1ccc(N2CCOCC2)c(Cl)c1)c1ccc(F)cc1,-3,3,-69,4,2,17*
O=C(CNC(=O)c1ccccc1Cl)N/N=C/c1ccc2c(c1)OCO2,-3,2,-33,-1,0,2
C=CCC1(O)C(=O)Nc2ccccc21 (stereo not given),1,8,-23,0,55*,x
COc1ccc(-c2ccc3c(c2)O[C@H](CN(C)C(C)=O)[C@@H](C)CN([C@H](C)CO)S3(=O)=O)cc1,x,x,x,-1,x,-1
CC(=O)c1ccc(NC(=O)CN2CCN(CC(=O)Nc3ccc(C(C)=O)cc3)CC2)cc1,-1,-7,1,0,1,0
CCOCCCNC(=O)c1cc2c(s1)-c1ccccc1SC2,-4,-1,-19,-1,1,-7
O=C1C=C(O)c2c(O)cc(O)c(O)c2C1=O,-2,-2,-1,3,248*,-1
CCn1c(C)cc(/C=C2/SC(=S)NC2=O)c1C,0,1,-14,x,0,0
COCCNC(=O)C[C@@H]1C[C@@H]2c3cc(NS(C)(=O)=O)ccc3O[C@@H]2[C@@H](CO)O1,x,x,x,7,x,-1
O=C(Nc1cccc(Cl)c1)N1CCc2ccccc2C1,-1,4,-52,0,44*,4
Nc1ccc(-c2nc3c(Cl)c(N)ccc3[nH]2)cc1,11*,0,-4,-7,1,x
Cc1cc2cc(CNC(=O)Nc3ccc(Cl)c(Cl)c3)ccc2n1C,13*,-31,-20,-2,0,3
Cc1ccc(S(=O)(=O)/N=C(\N)Nc2nc(C)c3cc(C)ccc3n2)cc1,-5,58*,-8,-1,0,x
CCCCN(C=O)c1c(CC)nc2ccc(C(=O)NCc3cccs3)cn12,0,3,x,1,x,1
O=C(NC(=S)Nc1ccc(CN2CCCCC2)cc1)c1ccco1,1,5,-33,x,128*,2
CN(C)c1ccc(N=Nc2ccc(S(=O)(=O)O)cc2)c2ccccc12,14*,0,-32,4,0,x
O=C(Nc1ccc(N2CCOCC2)cc1)c1cnccn1,-1,3,44,4,1,1
C[C@@H]1CN([C@H](C)CO)C(=O)c2cccc(NC(=O)Nc3ccc(C(F)(F)F)cc3)c2O[C@H]1CN(C)S(C)(=O)=O,x,x,x,5,x,2
CCCNC(=O)N1CC[C@@H]2[C@H]1c1cc(-c3ccccc3)ccc1N(C)[C@H]2CO,x,x,x,x,x,12*
SMILES,FadD28 FP inh,Y pestis TopoI,PrP UTR inh,BioA inh,PfHsp40 rescue,TcdB GH inh
CCc1ccc([C@@H]2CC=C(C(=O)O)[C@H](c3cccc(Cl)c3)N2S(=O)(=O)c2ccc(C)cc2)cc1,-2,2,-20,4,156*,2
Cc1ccc(S(=O)(=O)N2[C@@H](c3ccccc3)C(C(=O)O)=CC[C@H]2c2ccc(C(C)C)cc2)cc1,-7,4,-23,4,133*,-2
Cc1noc(C)c1NC(=O)Nc1ccc2c(c1)CC(=O)N([C@@H](C)CO)C[C@@H](C)[C@H](CN(C)Cc1ccc(Cl)c(Cl)c1)O2,x,x,x,-2,x,0
O=C(Nc1ccccc1-c1nnn(CC(=O)N2CCOCC2)n1)c1ccc(F)cc1,-1,-3,-10,x,0,1
O=[N+]([O-])c1cc2oc3c(c2c(C=NCc2ccccc2)c1O)CCCC3,1,3,-11,x,230*,x
C[C@@H]1CN([C@@H](C)CO)C(=O)c2cccc(NC(=O)C3CCCCC3)c2O[C@H]1CN(C)C(=O)Nc1ccc(F)cc1,x,x,x,4,x,0

# Screening results from PubChem BioAssay.
